Laboratory results reported in the supplement of paper PMC10849652.
The full data set covers some 7,900 targets. This sample favours those with a hit. About 0.6% of all pairs of compound and target were hits.

Tests used:
Assay in all cases: log2 fold change, soluble protein after heating vs DMSO (PISA); higher = thermal stabilisation; K562 cells, 10 uM, 30 min; active = over 0.2 and 3.5 SD of the protein, either way, in both replicates (recomputed)
[1] = compound: Cc1cc(Nc2cc(CN3CCOCC3)c3nc(C)c(Cc4ccc(Cl)cc4F)n3n2)n[nH]1 [gandotinib]
Outline: (§1)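 K562 cells at 2×10^6 cells/mL were exposed to 10 μM compound for 30 min, then aliquots were heated for 3 min across 48°C-58°C, pooled, and extracted in PBS containing 0.5% NP-40 at 4°C. The supernatant after 21,000xg for 90 min was taken as soluble protein and measured by TMTpro 16plex LC-MS/MS with channel sums equalised. Thermal stability is reported relative to control samples, with values from duplicates. Fold changes are given on a log2 scale.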

[2] = compound: Cc1cc(Nc2cc(N3CCN(C)CC3)nc(Sc3ccc(NC(=O)C4CC4)cc3)n2)n[nH]1 [tozasertib]
Outline: as §1

[3] = compound: Cc1ccc(NC(=O)c2ccc(CN3CC[C@H](N(C)C)C3)c(C(F)(F)F)c2)cc1Nc1nccc(-c2cncnc2)n1 [bafetinib]
Outline: as §1

[4] = compound: Cc1cccc(CC(=O)N2CCc3c2ccc(-c2cn(C)c4ncnc(N)c24)c3F)n1
Outline: as §1

[5] = compound: Cc1cn(-c2cc(NC(=O)c3ccc(C)c(Nc4nccc(-c5cccnc5)n4)c3)cc(C(F)(F)F)c2)cn1 [nilotinib]
Outline: as §1

[6] = compound: Cc1nc(Nc2n[nH]c3c2CN(C(=O)N[C@H](CN(C)C)c2ccccc2)C3(C)C)c2sccc2n1
Outline: as §1

[7] = compound: Cc1ncc(-c2ccnc(Nc3ccc(S(C)(=O)=O)cc3)n2)n1C(C)C
Outline: as §1

[8] = compound: Cn1cncc1[C@@](N)(c1ccc(Cl)cc1)c1ccc2c(c1)c(-c1cccc(Cl)c1)cc(=O)n2C [tipifarnib]
Outline: as §1

[9] = compound: FC(F)(F)c1ccc(/C=C/c2nc(COc3ccc(CCCCn4ccnn4)cc3)co2)cc1 [mubritinib]
Outline: as §1

[10] = compound: C[C@@H]1COCCN1C2=NC(=NC(=C2)C3(CC3)S(=O)(=O)C)C4=C5C=CNC5=CC=C4
Outline: as §1

[11] = compound: C[C@H](C1=CC=C(C=C1)C(=O)NC2=C3C=CNC3=NC=C2)N
Outline: as §1

[12] = compound: C[C@H](Nc1ncnc2nc[nH]c12)c1cc2cccc(Cl)c2c(=O)n1-c1ccccc1 [duvelisib]
Outline: as §1

[13] = compound: Cc1cc(SCc2sc(-c3ccc(C(F)(F)F)cc3)nc2C)ccc1OCC(=O)O
Outline: as §1

[14] = compound: Cc1nc(Nc2ncc(C(=O)Nc3c(C)cccc3Cl)s2)cc(N2CCN(CCO)CC2)n1 [dasatinib]
Outline: as §1

[15] = compound: Cn1cc(-c2ccc3c(c2)CCN3C(=O)Cc2cccc(C(F)(F)F)c2)c2c(N)ncnc21
Outline: as §1

[16] = compound: CS(=O)(=O)c1ccc(-c2cnc(N)c(C(=O)Nc3ccccc3)n2)cc1
Outline: as §1

[17] = compound: Cc1ccc(C(=O)N(CCCN)[C@@H](c2nc3cc(Cl)ccc3c(=O)n2Cc2ccccc2)C(C)C)cc1 [ispinesib]
Outline: as §1

[18] = compound: Cn1cc(-c2ccc3nnc(C(F)(F)c4ccc5ncccc5c4)n3n2)cn1
Outline: as §1

[19] = compound: C[C@@H](Oc1cc(-c2cnn(C3CCNCC3)c2)cnc1N)c1c(Cl)ccc(F)c1Cl [crizotinib]
Outline: as §1

[20] = compound: Cc1ccc(-n2nc(C(C)(C)C)cc2NC(=O)Nc2ccc(OCCN3CCOCC3)c3ccccc23)cc1 [doramapimod]
Outline: as §1

Measured: log2 fold change

UBAP2L (UniProt F8W726)
inactive: [1] -0.072 | [2] -0.003 | [3] 0.02 | [4] -0.049 | [5] 0.151 | [6] 0.063 | [7] -0.109 | [8] 0.245 | [9] -0.032

WARS1 (UniProt G3V227)
inactive: [10] -0.024 | [11] 0.147 | [12] -0.011 | [2] -0.016 | [13] -0.015 | [3] 0 | [14] -0.164 | [15] -0.42

UFM1 isoform 2 (UniProt P61960)
UniProt P61960, sequence (P61960 whole entry, looked up): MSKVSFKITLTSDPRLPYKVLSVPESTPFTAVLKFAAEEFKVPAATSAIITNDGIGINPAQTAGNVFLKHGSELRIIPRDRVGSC
inactive: [16] -0.009 | [10] -0.065 | [11] -0.157 | [12] -0.004 | [1] -0.066 | [2] -0.042 | [13] 0.063 | [3] -0.061 | [4] 0.089 | [5] -0.009 | [6] 0.023 | [14] 0.116 | [7] 0.002 | [15] 0.045 | [8] -0.016 | [9] -0.015

TTC26
inactive: [2] -0.11 | [17] 0.105 | [3] -0.04 | [18] 0.04

WARS1 (UniProt G3V339)
inactive: [10] -0.123

TMEM219 (UniProt Q86XT9)
inactive: [16] 0.049 | [10] -0.036 | [11] 0.114 | [12] -0.163 | [1] 0.034 | [2] -0.055 | [13] -0.241 | [3] -0.211 | [4] 0.027 | [5] -0.243 | [6] 0.216 | [14] -0.11 | [7] 0.032 | [15] 0.092 | [8] 0.063

U2AF1L5 (UniProt P0DN76)
inactive: [19] -0.105 | [12] -0.014 | [2] -0.025 | [13] 0.023 | [20] -0.1 | [3] 0.047 | [5] 0.025 | [6] -0.669 | [14] -0.017 | [7] -0.108 | [9] 0.173

TMEM104 (UniProt Q8NE00)
UniProt Q8NE00, sequence (Q8NE00 whole entry, looked up): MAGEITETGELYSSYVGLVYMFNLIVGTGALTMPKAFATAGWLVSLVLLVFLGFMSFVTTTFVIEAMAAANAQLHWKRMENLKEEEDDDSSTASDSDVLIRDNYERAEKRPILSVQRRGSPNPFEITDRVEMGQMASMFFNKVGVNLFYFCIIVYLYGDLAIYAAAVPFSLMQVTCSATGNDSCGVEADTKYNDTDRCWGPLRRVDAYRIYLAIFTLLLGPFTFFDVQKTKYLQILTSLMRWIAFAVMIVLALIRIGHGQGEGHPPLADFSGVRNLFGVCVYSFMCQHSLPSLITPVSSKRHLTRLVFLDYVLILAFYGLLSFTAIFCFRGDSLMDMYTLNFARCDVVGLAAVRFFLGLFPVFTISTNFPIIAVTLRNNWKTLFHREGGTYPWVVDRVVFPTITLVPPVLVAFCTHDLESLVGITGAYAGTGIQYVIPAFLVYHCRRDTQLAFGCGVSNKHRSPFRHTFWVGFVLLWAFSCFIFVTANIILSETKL
inactive: [19] -0.145 | [10] 0.012 | [11] 0.009 | [12] 0.129 | [1] -0.087 | [13] -0.049 | [20] 0.112 | [17] -0.34 | [4] 0.172 | [5] 0.019 | [6] -0.003 | [14] 0.009 | [7] -0.013 | [15] 0.066 | [18] 0.095 | [8] 0.035 | [9] -0.089

WDR75 (UniProt Q8IWA0)
inactive: [19] -0.07 | [10] -0.03 | [11] 0.185 | [12] -0.082 | [2] -0.2 | [13] 0.112 | [20] 0.145 | [17] -0.219 | [3] 0.019 | [5] -0.214 | [6] 0.041 | [14] 0.085 | [7] 0.109 | [15] -0.252 | [18] -0.045 | [8] -0.021 | [9] -0.329

TRIM5 (UniProt Q9C035)
UniProt Q9C035, sequence (Q9C035 whole entry, looked up): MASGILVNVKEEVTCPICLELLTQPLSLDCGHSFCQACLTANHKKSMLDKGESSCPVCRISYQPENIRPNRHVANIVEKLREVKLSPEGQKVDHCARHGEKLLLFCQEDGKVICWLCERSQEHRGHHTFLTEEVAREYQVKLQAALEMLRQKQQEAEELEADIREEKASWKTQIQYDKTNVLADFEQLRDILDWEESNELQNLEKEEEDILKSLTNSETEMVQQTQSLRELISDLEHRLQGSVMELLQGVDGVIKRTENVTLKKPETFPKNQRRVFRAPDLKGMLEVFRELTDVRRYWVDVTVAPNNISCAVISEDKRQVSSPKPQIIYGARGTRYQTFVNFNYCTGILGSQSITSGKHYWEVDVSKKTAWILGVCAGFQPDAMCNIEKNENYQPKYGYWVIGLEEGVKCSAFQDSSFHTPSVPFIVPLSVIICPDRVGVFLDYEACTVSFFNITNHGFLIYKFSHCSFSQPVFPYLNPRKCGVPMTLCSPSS
inactive: [16] -0.032 | [10] 0.037 | [11] 0.148 | [12] -0.109 | [2] -0.096 | [13] -0.127 | [14] -0.088 | [15] 0.013 | [18] 0.133
active: [17] -0.821

TUBA4A (UniProt C9JJQ8)
inactive: [16] 0.009 | [19] -0.019 | [11] -0.159 | [12] 0.19 | [2] 0.001 | [13] 0.108 | [20] -0.046 | [3] 0.116 | [14] -0.082 | [15] 0.012 | [8] 0.047

TRIM44 (UniProt Q96DX7)
UniProt Q96DX7, sequence (Q96DX7 whole entry, looked up): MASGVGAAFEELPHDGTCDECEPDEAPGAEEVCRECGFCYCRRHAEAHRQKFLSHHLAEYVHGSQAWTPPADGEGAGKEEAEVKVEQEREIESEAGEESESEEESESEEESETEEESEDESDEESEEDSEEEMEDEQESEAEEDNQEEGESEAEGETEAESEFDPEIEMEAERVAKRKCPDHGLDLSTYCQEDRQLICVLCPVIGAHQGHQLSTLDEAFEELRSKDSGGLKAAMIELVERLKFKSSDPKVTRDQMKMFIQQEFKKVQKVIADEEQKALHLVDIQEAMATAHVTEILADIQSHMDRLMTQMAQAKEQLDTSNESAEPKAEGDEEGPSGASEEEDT
inactive: [16] 0.013 | [19] 0.083 | [11] -0.059 | [12] 0.063 | [1] 0.045 | [2] 0.022 | [13] 0.024 | [20] -0.004 | [17] 0.03 | [3] -0.033 | [4] -0.01 | [5] -0.024 | [6] -0.023 | [14] -0.029 | [7] 0.026 | [15] 0.002 | [18] 0.051 | [8] -0.041 | [9] 0.065

UBXN8 (UniProt O00124)
inactive: [16] 0.054 | [10] -0.094 | [11] 0.161 | [12] 0.234 | [1] 0.026 | [2] -0.077 | [13] -0.101 | [17] -0.193 | [3] -0.112 | [4] -0.086 | [14] -0.056 | [15] 0.017 | [18] -0.439 | [8] 0.048

VPS72 isoform 2 (UniProt Q15906)
UniProt Q15906, sequence (Q15906 whole entry, looked up): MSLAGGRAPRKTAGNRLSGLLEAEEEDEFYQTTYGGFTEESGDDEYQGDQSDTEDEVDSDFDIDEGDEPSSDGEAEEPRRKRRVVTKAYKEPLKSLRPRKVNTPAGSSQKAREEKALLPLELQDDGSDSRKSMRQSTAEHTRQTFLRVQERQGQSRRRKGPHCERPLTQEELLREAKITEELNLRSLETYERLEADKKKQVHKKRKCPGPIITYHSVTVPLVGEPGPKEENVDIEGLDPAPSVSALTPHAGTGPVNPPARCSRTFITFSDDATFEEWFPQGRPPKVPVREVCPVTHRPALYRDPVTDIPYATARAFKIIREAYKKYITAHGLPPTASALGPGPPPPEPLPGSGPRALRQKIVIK
inactive: [16] -0.041 | [10] 0.093 | [11] 0.196 | [12] -0.021 | [2] 0.007 | [13] -0.021 | [17] 0.218 | [3] -0.064 | [5] 0.086 | [6] 0.02 | [14] 0.044 | [7] -0.024 | [15] -0.052 | [18] 0.08 | [8] 0.074 | [9] 0.009

VKORC1 (UniProt Q9BQB6)
UniProt Q9BQB6, sequence (Q9BQB6 whole entry, looked up): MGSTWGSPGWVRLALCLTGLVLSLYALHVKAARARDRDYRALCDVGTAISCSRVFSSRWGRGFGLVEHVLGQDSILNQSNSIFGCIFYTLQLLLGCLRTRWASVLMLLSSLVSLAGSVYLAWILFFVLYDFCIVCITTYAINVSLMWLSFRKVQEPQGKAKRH
active: [19] 0.494
inactive: [16] 0.012 | [11] -0.032 | [12] 0.153 | [1] -0.116 | [2] -0.027 | [13] 0.106 | [20] 0.033 | [17] -0.108 | [3] -0.062 | [4] 0.045 | [5] -0.008 | [6] 0.013 | [14] -0.049 | [7] -0.013 | [15] 0.105 | [18] 0.081 | [8] 0 | [9] 0.035

TMEM268 isoform 3 (UniProt Q5VZI3)
UniProt Q5VZI3, sequence (Q5VZI3 whole entry, looked up): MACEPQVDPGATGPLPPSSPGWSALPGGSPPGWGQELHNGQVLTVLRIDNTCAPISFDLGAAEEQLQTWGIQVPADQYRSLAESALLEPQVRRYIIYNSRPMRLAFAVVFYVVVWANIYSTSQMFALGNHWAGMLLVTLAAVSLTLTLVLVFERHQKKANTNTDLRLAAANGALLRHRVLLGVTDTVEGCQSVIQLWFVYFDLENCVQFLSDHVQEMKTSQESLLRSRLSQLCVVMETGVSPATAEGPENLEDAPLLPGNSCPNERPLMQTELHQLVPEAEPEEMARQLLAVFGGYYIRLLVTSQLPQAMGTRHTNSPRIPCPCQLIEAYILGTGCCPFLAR
inactive: [16] -0.146 | [10] -0.308 | [11] -0.078 | [12] 0.371 | [1] 0.124 | [2] -0.073 | [13] -0.063 | [17] -0.227 | [3] 0.318 | [4] -0.096 | [5] 0.008 | [6] -0.005 | [14] -0.194 | [7] 0.165 | [15] 0.112 | [18] 0.014 | [8] 0.003 | [9] 0.109

WARS1 (UniProt G3V277)
inactive: [16] -0.009 | [19] -0.001 | [1] -0.218 | [2] -0.206 | [20] 0.029 | [3] -0.008 | [4] -0.116 | [5] -0.065 | [6] 0.039 | [7] -0.034 | [9] 0

UBIAD1 (UniProt Q9Y5Z9)
UniProt Q9Y5Z9, sequence (Q9Y5Z9 whole entry, looked up): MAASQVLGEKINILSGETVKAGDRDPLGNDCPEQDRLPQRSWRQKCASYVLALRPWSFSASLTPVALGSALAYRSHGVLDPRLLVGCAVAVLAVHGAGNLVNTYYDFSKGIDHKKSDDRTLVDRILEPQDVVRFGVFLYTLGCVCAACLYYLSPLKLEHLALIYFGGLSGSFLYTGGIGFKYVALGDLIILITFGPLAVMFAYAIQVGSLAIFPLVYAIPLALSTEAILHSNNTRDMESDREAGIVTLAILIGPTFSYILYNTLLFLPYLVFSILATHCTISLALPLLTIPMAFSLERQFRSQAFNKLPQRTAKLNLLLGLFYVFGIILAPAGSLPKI
inactive: [16] 0.107 | [19] 0.024 | [11] 0.001 | [12] 0.021 | [1] 0.069 | [2] -0.019 | [13] 0.004 | [20] -0.1 | [17] -0.117 | [3] -0.004 | [4] -0.022 | [5] 0.074 | [6] 0.004 | [14] 0.176 | [7] -0.004 | [15] 0.052 | [18] 0.006 | [8] 0.003 | [9] -0.144

VDAC1 (UniProt C9JI87)
inactive: [16] 0.017 | [10] -0.195 | [11] 0.275 | [12] 0.09 | [13] -0.281 | [3] -0.152 | [5] -0.009 | [6] -0.048 | [14] 0.277 | [7] -0.106 | [15] -0.16 | [18] 0.22 | [8] 0.242 | [9] 0.133
active: [17] -0.743

VWA3B isoform 6 (UniProt Q502W6)
UniProt Q502W6, sequence (Q502W6 whole entry, looked up): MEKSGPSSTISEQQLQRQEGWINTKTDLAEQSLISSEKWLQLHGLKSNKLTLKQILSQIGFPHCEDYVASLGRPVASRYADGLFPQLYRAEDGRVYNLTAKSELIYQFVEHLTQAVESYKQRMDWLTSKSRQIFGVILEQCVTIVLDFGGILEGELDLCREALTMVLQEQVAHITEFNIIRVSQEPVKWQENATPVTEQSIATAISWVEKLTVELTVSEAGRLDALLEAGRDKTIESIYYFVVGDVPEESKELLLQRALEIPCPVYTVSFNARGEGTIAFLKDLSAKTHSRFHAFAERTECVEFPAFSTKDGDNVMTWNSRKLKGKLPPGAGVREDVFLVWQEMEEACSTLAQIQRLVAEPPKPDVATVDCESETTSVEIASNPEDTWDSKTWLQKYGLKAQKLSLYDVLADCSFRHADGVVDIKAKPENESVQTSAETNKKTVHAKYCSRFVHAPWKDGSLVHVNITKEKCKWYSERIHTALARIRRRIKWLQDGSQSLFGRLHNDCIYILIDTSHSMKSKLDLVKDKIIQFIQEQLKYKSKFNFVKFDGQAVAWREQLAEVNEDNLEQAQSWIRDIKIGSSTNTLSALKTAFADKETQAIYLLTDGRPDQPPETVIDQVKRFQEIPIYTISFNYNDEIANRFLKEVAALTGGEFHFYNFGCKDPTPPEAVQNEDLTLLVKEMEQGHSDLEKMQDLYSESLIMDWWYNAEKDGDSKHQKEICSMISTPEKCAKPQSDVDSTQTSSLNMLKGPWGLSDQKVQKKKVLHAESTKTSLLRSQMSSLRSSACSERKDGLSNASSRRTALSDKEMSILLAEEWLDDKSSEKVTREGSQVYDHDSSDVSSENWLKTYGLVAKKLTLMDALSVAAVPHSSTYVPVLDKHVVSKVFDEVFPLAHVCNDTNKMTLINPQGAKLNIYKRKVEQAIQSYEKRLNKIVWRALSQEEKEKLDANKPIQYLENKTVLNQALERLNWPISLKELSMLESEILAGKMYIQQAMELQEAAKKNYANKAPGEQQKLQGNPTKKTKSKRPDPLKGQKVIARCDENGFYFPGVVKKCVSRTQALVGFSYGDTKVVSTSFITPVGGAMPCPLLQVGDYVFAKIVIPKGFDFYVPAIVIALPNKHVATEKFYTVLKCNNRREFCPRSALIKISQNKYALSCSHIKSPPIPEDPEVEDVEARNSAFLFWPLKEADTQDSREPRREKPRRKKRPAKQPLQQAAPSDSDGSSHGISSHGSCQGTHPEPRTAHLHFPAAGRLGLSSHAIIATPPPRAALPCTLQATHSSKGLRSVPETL
inactive: [19] -0.012 | [10] 0.074 | [11] 0.045 | [12] 0.337 | [1] -0.08 | [2] 0.028 | [13] 0.172 | [20] 0.079 | [17] -0.266 | [3] 0.074 | [4] 0.024 | [5] -0.128 | [6] 0.075 | [14] 0.148 | [7] -0.129 | [15] 0.045 | [18] 0.003 | [8] 0.047 | [9] 0.014

TRIM23 (UniProt P36406)
UniProt P36406, sequence (P36406 whole entry, looked up): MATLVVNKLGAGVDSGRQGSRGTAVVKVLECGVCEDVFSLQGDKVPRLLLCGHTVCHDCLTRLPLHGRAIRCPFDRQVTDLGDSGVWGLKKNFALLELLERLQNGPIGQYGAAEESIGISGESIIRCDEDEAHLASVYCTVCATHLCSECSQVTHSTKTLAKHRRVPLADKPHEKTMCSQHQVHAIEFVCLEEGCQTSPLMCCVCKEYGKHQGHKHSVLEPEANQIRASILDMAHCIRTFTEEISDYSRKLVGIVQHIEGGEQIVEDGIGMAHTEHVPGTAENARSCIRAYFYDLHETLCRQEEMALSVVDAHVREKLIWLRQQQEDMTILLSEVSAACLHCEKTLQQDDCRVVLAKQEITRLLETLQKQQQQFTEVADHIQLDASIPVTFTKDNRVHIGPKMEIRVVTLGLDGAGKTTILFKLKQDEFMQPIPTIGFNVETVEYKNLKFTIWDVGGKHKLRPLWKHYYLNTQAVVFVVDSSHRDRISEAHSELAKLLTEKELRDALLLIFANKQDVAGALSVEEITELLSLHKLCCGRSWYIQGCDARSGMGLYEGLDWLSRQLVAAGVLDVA
inactive: [16] 0.143 | [19] 0.152 | [11] -0.122 | [12] 0.008 | [1] 0.128 | [2] -0.135 | [13] 0.001 | [20] -0.043 | [17] 0.115 | [3] -0.006 | [4] -0.121 | [5] -0.091 | [6] 0.001 | [14] -0.004 | [7] 0.088 | [15] 0.126 | [18] 0.002 | [9] 0.028

TXNL4B (UniProt Q9NX01)
UniProt Q9NX01, sequence (Q9NX01 whole entry, looked up): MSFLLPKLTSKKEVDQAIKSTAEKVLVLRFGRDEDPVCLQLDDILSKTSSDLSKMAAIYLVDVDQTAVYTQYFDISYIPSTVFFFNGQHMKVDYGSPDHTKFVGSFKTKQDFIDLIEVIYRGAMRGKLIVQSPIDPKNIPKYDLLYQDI
inactive: [16] 0.22 | [19] 0.309 | [11] 0.008 | [12] 0.083 | [1] -0.024 | [2] 0.07 | [13] 0.054 | [20] 0.037 | [17] -0.017 | [3] -0.1 | [4] 0.005 | [5] 0.003 | [6] -0.041 | [14] -0.042 | [7] 0.01 | [15] 0.007 | [18] 0.028 | [8] 0.008 | [9] 0.17

ULBP1 (UniProt Q9BZM6)
UniProt Q9BZM6, sequence (Q9BZM6 whole entry, looked up): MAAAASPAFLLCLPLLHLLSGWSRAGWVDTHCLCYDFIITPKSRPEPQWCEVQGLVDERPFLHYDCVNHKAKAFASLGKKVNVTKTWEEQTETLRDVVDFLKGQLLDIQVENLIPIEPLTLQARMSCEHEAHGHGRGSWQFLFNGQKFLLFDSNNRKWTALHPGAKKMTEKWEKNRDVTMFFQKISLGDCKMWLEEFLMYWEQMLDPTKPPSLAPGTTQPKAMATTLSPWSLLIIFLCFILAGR
inactive: [16] 0.188 | [10] 0.192 | [11] 0.156 | [12] -0.024 | [2] 0.044 | [13] 0.014 | [17] 0.011 | [14] 0.083 | [15] 0.068 | [18] -0.11 | [8] -0.097 | [9] 0.004
